Shown are actives, neighbours in structure and some others; about 21% of the full set was active somewhere.
DT40 TDP1 CPT = qHTS for Inhibitors of human tyrosyl-DNA phosphodiesterase 1 (TDP1): qHTS in cells in presence of CPT | chicken DT40 Tdp1-/-;hTDP1 cells + 20 nM CPT, ATP luminescence, 48 h | Potency, µM (doses to about 46.2 µM), for inactives: at the top dose activity change, negative = growth inhibition, actives largely listed as inhibitors | 12% of 420,000 active; note: potency is the fitted concentration of half-maximal effect; nearly all actives have a fitted effect of over 55% in size
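Cell growth measured by CellTiter-Glo luminescence after a minimum 48 h, 37 C compound exposure with 20 nM CPT in Tdp1-knockout DT40 cells stably expressing hTDP1, seeded 400/well; qHTS titration format.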
TDP1 cell noCPT = qHTS for Inhibitors of human tyrosyl-DNA phosphodiesterase 1 (TDP1): qHTS in cells in absence of CPT. Potency, µM (doses to about 46.2 µM), without a hit: top-dose activity change, negative = growth inhibition, usual class: inhibitors. 15% of 420,000 active. DT40 Tdp1-/- hTDP1 cells, no CPT, ATP luminescence, 48 h; note: potency is the fitted concentration of half-maximal effect; nearly all actives have a fitted effect of over 55% in size
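Cells were dispensed at 400 per well, compounds added by pin tool, plates incubated ≥48 hr at 37 °C, then CellTiter-Glo added for 30 min at room temperature before luminescence reading. Line: DT40 Tdp1-/- complemented with hTDP1; camptothecin omitted.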
RORg inh = qHTS for inhibitors of ROR gamma transcriptional activity; Potency, µM (titrated, usually from 53.6 µM), for the others: top-dose activity change, negative = inhibition, usual class: inhibitors; AID 2551, 2010; Drosophila S2 Gal4-RORgamma UAS-luciferase reporter, 20 h; Nuclear receptor ROR-gamma (Mus musculus), P51450; 5.4% of 310,000 active; note: potency is the fitted concentration of half-maximal effect; nearly all actives have a fitted effect of over 60% in size
Target sequence (P51450 whole entry, looked up, the tested form may be a part): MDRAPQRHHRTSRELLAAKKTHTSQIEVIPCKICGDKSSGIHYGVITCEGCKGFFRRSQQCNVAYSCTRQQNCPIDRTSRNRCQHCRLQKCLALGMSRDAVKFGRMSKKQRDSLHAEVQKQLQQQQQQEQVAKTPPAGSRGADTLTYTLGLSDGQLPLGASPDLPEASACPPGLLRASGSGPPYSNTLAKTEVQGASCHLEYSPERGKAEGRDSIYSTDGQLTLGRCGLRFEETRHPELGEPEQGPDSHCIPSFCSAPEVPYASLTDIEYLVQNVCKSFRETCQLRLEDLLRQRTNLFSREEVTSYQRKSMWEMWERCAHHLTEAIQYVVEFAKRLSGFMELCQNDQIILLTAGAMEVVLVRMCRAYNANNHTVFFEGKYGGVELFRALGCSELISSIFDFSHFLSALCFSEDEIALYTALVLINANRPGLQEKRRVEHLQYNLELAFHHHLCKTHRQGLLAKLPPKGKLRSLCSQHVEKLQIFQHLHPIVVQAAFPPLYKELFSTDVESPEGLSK
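Luminescence from a UAS-regulated Photinus luciferase reporter in stably transfected Drosophila Schneider cells is measured; decreased signal marks ROR gamma inhibition. Fusion expression is induced by 700 uM copper sulfate for 20 hr.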
ELG1 DNA repair = qHTS screen for small molecules that inhibit ELG1-dependent DNA repair in human embryonic kidney (HEK293T) cells expressing luciferase-tagged ELG1 | 2.3% of 330,000 active | Potency, µM (top dose mostly 46.1 µM), inactives show at the top dose activity change, negative = inhibition, hits mostly inhibitors | AID 504467, 2011 | HEK293T ELG1-luciferase reporter, luminescence, 16 h; DNA damage induced by 5-fluorouridine; note: potency is the fitted concentration of half-maximal effect; nearly all actives have a fitted effect of over 55% in size
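Overnight (16 hr) co-exposure of 2,000 cells/well to 5-fluorouridine and compound at 37 °C preceded detection. Luciferase was quantified via ONE-Glo luminescence; loss of signal denotes inhibition.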
IL1B secr inh = qHTS for Inhibitors of Inflammasome Signaling: IL-1-beta AlphaLISA Primary Screen. THP-1 LPS/ATP IL-1B secretion, AlphaLISA, 16 h; stronger effect = lower value. activity change, % at 57.5 µM. 4.7% of 360,000 active. AID 743279, 2014; in the data active = activity change below about -50%; inconclusive = mostly about -30% to -49%
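Secreted IL-1B measured by AlphaLISA bead assay after 16 h compound exposure of THP-1 cells; compounds (final up to 57.5 uM) added 1 h before LPS (250 ng/mL) and ATP (1.25 mM) stimulation; lower signal means less secretion.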
VP16 counter = VP16 counterscreen qHTS for inhibitors of ROR gamma transcriptional activity; Potency, µM (series often up to 53.6 µM), inactives show at the highest dose activity, negative = inhibition, usual class: inhibitors; Drosophila S2 Gal4-VP16 UAS-luciferase, luminescence, 20 h; 3.5% of 310,000 active;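 note: Gal4-VP16 expression switched on by copper sulfate through the metallothionein promoter; potency is the fitted concentration of half-maximal effect; nearly all actives have a fitted effect of over 50% in size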
Starred values were filed as active, the others as inactive; ? = inconclusive; . = no result shown; ! = a repeat was not active; [ ] = remark or other dose. Unless noted, calls come from the whole dose curve; as a rule, active = well fitted curve in the direction sought with a large enough effect; inconclusive = small, poorly fitted or top-dose-only effect, or another doubt; inactive = no such curve, though single readings can be large; an effect the other way counts as inactive or inconclusive. % is set by controls: 0 for no effect and ±100 for the full control effect.

SMILES	DT40 TDP1 CPT	TDP1 cell noCPT	RORg inh	ELG1 DNA repair	IL1B secr inh	VP16 counter
CC(C)(C)n1nc2c(c1NC(=O)c1ccc(Cl)c([N+](=O)[O-])c1)CS(=O)(=O)C2	-26%	1%	-21%	6%	-98*	-10%
CCOC(=O)C1(C)CCCN1C(=O)c1ccc(OC)cc1 (stereo not drawn)	0%	-9%	.	.	0	.
CSc1ncnc2c1ncn2CCCN(C)Cc1ccco1	6%	-1%	.	.	7	.
COc1ccc(CNC(=O)/C=C/[C@H]2O[C@@H](n3ccc(=O)[nH]c3=O)[C@H](O)[C@@H]2O)cc1	5%	14%	.	.	29	.
COc1ccc(NC(=O)CN(C)C(=O)c2cc(-c3ccco3)nc3ccccc23)cc1	?	?	.	18µM*	-1	.
CCn1c(C)nc2cc(C(=O)NNC(=O)[C@@H](NC(=O)c3cc(OC)cc(OC)c3)C(C)C)ccc21	-10%	-9%	.	-1%	-5	.
CN(C)CCNc1ncnc2c1ncn2[C@H]1CN(Cc2ccncc2)C[C@@H](CO)O1	0%	2%	.	.	21	.
O=C(NC(=S)Nc1ncc(Br)cc1Br)c1cncc(Br)c1	-30%	-14%	6.3µM*	.	3	?
CN(C(=O)c1cccc(NC(=O)Cc2ccc(NC(=O)C3CCN(C(=O)c4ccccc4)CC3)cc2)c1)C1CCCCC1	23µM*	?	.	.	57	.
Cc1ccc(C)c(NC(=S)NCCN2CCOCC2)c1	-22%	2%	.	.	18	.
CC(C)N(C)CCOC(=O)c1ccccc1Br	16µM*	?	-5%	2%	-4	0%
Cc1ccc2nc(SCc3nc4ccccc4c(=O)[nH]3)[nH]c2c1	?	21µM*	-24%	?	-98*	?
Cc1ccnc(NC(=O)CNC(=O)c2cccs2)c1	-2%	0%	.	8%	-12	.
Cc1ccc(Cl)cc1-c1cc(C(=O)Nc2ccc(F)cc2)[nH]n1	23µM*	21µM*	.	.	-60*	.
COc1cccc(-c2ccc(O)c(CNCc3cccc(OC)c3OC)c2)n1	-5%[9.04 µM]	?	.	.	.	.
C=CCn1c(SCC(=O)NCc2ccccc2)nnc1-c1ccccc1O	-28%	-3%	?	18µM*	?	-7%
C=CCn1c(C)cc(C(=O)CSc2nnc(-c3cccc(S(=O)(=O)N(CC)CC)c3)o2)c1C	?	?	16%	16µM*	0	2%
COc1cccc(NS(=O)(=O)c2ccc3[nH]cc(C(=O)N(C)Cc4ccco4)c(=O)c3c2)c1	23µM*!	23µM*!	22%	-4%	-3	0%
C=CCn1c(C)cc(/C([O-])=C(/C(=S)Nc2ccc(OC(F)F)cc2)[n+]2ccc(N(C)C)cc2)c1C	26µM*	18µM*	0%	7%	-11	-6%
CCN(CCCNC(=O)CN1C(=O)COc2ccc(S(=O)(=O)N3CCC(C)CC3)cc21)Cc1ccccc1	?	-21%	22%	?	.	-18%
Cc1ccc(-c2nnc(NCc3nc4ccccc4[nH]3)c3ccccc23)cc1S(=O)(=O)N1CCCCC1	21µM*	16µM*	-6%	8.2µM*	-3	1%
O=C(NCCN1CCC(n2c(=O)[nH]c3ccccc32)CC1)c1ccc(F)cc1F	-22%	-23%	.	.	-20	.
O=C(Nc1ccncc1)C1CCN(S(=O)(=O)c2ccc(Cl)cc2)CC1	23µM*	16µM*	.	-11%	12	.
